# aDG glyco up: increases alpha dystroglycan glycosylation; hit rate 0.22% among 360,000; activation, % at 10 µM; Pro5-aDG cells, alpha-DG glycosylation AlphaScreen (IIH6); 0% Pro5, 100% B10-LARGE cell signal;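 active means activation of at least 8% versus controls, or a plate z-score of at least 8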;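 further: Pro5 are CHO cells carrying HIG-tagged alpha-DG that lacks glycosylation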
# FAS TE block: blocks the thioesterase domain of human fatty acid synthase | P49327 | recombinant FAS-TE, OMFH fluorogenic substrate, fluorescence endpoint | inhibition, % at 15 µM | hit rate 0.67% among 360,000;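 active means compounds whose normalised, plate-corrected inhibition of enzyme fluorescence in the single-dose primary screen is 50% or more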;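 further: 0% = DMSO with enzyme and 100% = substrate without enzyme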
# CR mimetic SO: yeast age-related superoxide inhibition as caloric restriction mimetic. S. cerevisiae aged cells, superoxide DHE fluorescence; hits give low values. superoxide response (% of plate mean), % at 10 µM. hit rate 0.18% among 330,000;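 active means superoxide response under a set limit, about three screen SD below normal, cut at about 65% in these data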;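 further: yeast aged for seven days with compound at 30 °C before DHE staining; 100% = average MFI of all compound-treated wells on the plate with controls excluded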
# MPTP block: blocks calcium-induced mitochondrial swelling | isolated mouse mitochondria, Ca2+ swelling absorbance, 30 min | AID 602449 | inhibition, % at 10 µM | hit rate 1.4% among 360,000;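 active means inhibition of 50% or more, scaled per plate between neutral and stimulator controls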;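 further: 0% = DMSO wells given calcium and 100% = 1 mM EGTA wells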
# SUMO Mot1 rescue: inhibitors of SUMOylation pathway: yeast Mot1-301 growth rescue | S. cerevisiae Mot1-301 growth rescue, ATP luminescence, 38.5C; percent above DMSO median, 100 means doubled | growth rescue, % at 18.8 µM | hit rate 1% among 320,000;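 active means every valid replicate shows activation above 250% relative to neutral control wells; inactive means the rest, any valid replicate at or below 250%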;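 further: OY570 slx delta 5 strain wells were the positive control but not used for scaling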
# Cardio protect: protects H9c2 cardiomyocytes from peroxide injury; H2O2 injury protection, ATPLite, 2 h; protection from H2O2 cell death, % at 20 µM; hit rate 0.63% among 360,000;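 active means compounds giving at least 50% protection of heart cells from peroxide-induced death in the single-dose screen, raw or plate-pattern-corrected value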;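 further: 0% = DMSO wells with peroxide and 100% = DMSO wells without peroxide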
# FAS-TE conf: confirmation of human fatty acid synthase thioesterase inhibitors | shares compounds with FAS TE block | inhibition, % at 15 µM | hit rate 45% among 2,300 | recombinant FAS-TE, OMFH fluorogenic substrate, fluorescence;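 active means compounds inhibiting the enzyme by at least 50% at 15 µM in any one of the replicates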;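 further: 0% = enzyme with DMSO only and 100% = wells lacking enzyme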
# Numbers without * were called inactive; · = no result given. Sampled rows, rich in hits. Any-hit rate of the full collection: about 3.8%.
SMILES,aDG glyco up,FAS TE block,CR mimetic SO,MPTP block,SUMO Mot1 rescue,Cardio protect,FAS-TE conf
Oc1ccc(Cl)cc1-c1cc(-c2ccco2)[nH]n1,0,15,89,0,16,-26,·
COc1ccc(S(=O)(=O)N(C(=O)c2ccncc2)c2ccc3oc4c(c3c2)CCCC4)cc1,0,60*,91,1,-14,-2,25
COc1ccccc1CNC(=O)COC(=O)c1cc([N+](=O)[O-])ccc1N1CCOCC1,0,79*,104,-2,68,4,90*
CC1CC(C)CN(CCCNC(=O)Cn2cccc2C(=O)c2ccccc2)C1 (stereo not given),0,-3,81,2,-5,0,·
CCc1ccccc1NC(=S)NN,·,·,102,·,-15,·,·
Cc1ccc(-c2cc(C(F)F)n3ncc(C(=O)N4CCc5ccccc5C4)c3n2)cc1,2,53*,100,6,47,-6,2
COc1ccc(C2=NN(C(=O)CSc3nc(=O)n4cc(C)ccc4n3)C(c3ccc(C)cc3)C2)cc1 (stereo not given),0,69*,114,-2,-9,-1,40*
COCCCNC(=O)c1c(N)n(/N=C/c2cccs2)c2nc3ccccc3nc12,0,-1,108,-4,10,16,·
CN(CC(=O)Nc1ccc(F)cc1)C(=O)COC(=O)c1cc([N+](=O)[O-])ccc1N1CCOCC1,0,62*,108,-3,226,0,58*
Cn1ncc2c(Nc3cccc(Cl)c3)nc(Nc3cccc(Cl)c3)nc21,0,57*,108,2,128,-4,28
CN(C)c1ccc(P(=O)(Nc2ccc([N+](=O)[O-])cc2)N2CCOCC2)c(NC(=O)c2cccs2)c1 (stereo not given),0,54*,90,3,-3,0,35
Cc1cc([N+](=O)[O-])ccc1NC(=O)CN1C2CCC1CC(NC(=O)NC13CC4CC(CC(C4)C1)C3)C2 (stereo not given),4,51*,93,2,-2,-11,11
O=C(Nc1ccc(N2CCOCC2)c(S(=O)(=O)Nc2ccccc2Cl)c1)c1ccccc1,0,37,121,-2,5,6,·
COc1ccc(-c2cc3nc(-c4ccccc4)cc(N4CCC5(CC4)OCCO5)n3n2)cc1,0,52*,91,1,-13,7,10
CC1(C)CC(=O)C=C(c2n[nH]nc2C2CC2)C1,1,-3,·,-1,·,1,·
O=C(Cc1sc(-c2ccccc2Cl)nc1-c1ccccc1)Nc1ccccc1,0,-3,94,-6,-6,10,·
CC(C)CSc1ncc(-c2cccc(C(F)(F)F)c2)cn1,4,51*,113,5,173,-14,49*
COC(=O)[C@H]1[C@H]2C[C@@H]3c4[nH]c5cc(OC)ccc5c4CCN3C[C@H]2C[C@@H](OC(=O)/C=C/c2cc(OC)c(OC)c(OC)c2)[C@@H]1OC,0,54*,92,0,408,-26,23
Cc1ccc(C(=O)NCC(=O)OCc2nnc(-c3ccc([N+](=O)[O-])cc3)o2)s1,0,53*,86,0,-6,-2,65*
CCOC1=C2[C@@H](CN(S(=O)(=O)c3ccc(C)cc3)[C@H]2c2ccc(Cl)cc2)[C@H]2C(=O)N(c3ccccc3)C(=O)[C@H]2C1,1,62*,·,2,·,-2,40
O=C(CN1C(=O)c2cccnc2Oc2ccc(Cl)cc21)NCCCc1ccccc1,0,55*,95,-2,-6,18,36
Cc1cc(N2CCN(C(=O)Oc3ccc([N+](=O)[O-])cc3)CC2)c2ccccc2n1,0,6,·,2,·,·,·
CCOC(=O)C1=CCN(S(=O)(=O)c2ccccc2Br)C1c1cccc(Cl)c1 (stereo not given),0,14,·,-2,·,-2,·
COC(=O)C1=C(C)NC(C)=C(C(=O)OC)C1c1ccc(OC(=O)c2oc3ccccc3c2C)c(OC)c1,0,52*,102,5,12,-10,18
COc1ccc2c(C(=O)c3ccc(C)cc3)n(Cc3ccc(C(N)=O)cc3)[n+]([O-])c2c1,0,-6,86,1,-1,3,·
SMILES,aDG glyco up,FAS TE block,CR mimetic SO,MPTP block,SUMO Mot1 rescue,Cardio protect,FAS-TE conf
CCc1ccccc1NC(=S)N1CCCCCC1,0,-2,83,0,-1,-2,·
O=C(N/N=C/c1cc([N+](=O)[O-])cc([N+](=O)[O-])c1O)C(O)(c1ccccc1)c1ccccc1,0,52*,163,-1,47,-2,61*
O=C(Nc1nc2ccccc2s1)c1ccc(N2CCCCC2)c([N+](=O)[O-])c1,0,54*,100,7,19,-4,3
O=C(COc1cccc(Cl)c1)Nc1nc(-c2ccc(S(=O)(=O)N3CCOCC3)cc2)cs1,0,66*,·,-1,·,10,23*
CCN1CCCC1CN(Cc1cc2cc(C)cc(C)c2[nH]c1=O)C(=O)Nc1ccccc1OC (stereo not given),·,·,110,·,-8,·,·
Cc1ccc2[nH]c(=O)c(CN(CCCN(C)C)C(=O)Nc3ccc(Cl)cc3)cc2c1,0,-2,93,0,-5,5,·
Cc1cc(C(=O)OCC(=O)c2ccc3c(c2)OCCO3)c(C)o1,0,7,107,0,-11,-16,·
C=C1CC(COc2ccc3c(C)c(Cl)c(=O)oc3c2)(c2ccccc2)OC1=O (stereo not given),0,53*,·,1,·,-16,46*
COC(=O)c1cc(C(=O)OCC(=O)c2ccc[nH]2)cc([N+](=O)[O-])c1,0,31,116,1,0,-4,·
CN1c2ccccc2C(C)(C)C12CC(c1ccc(S(=O)(=O)N3CCCCC3)cc1)=NO2 (stereo not given),0,75*,94,4,359,-1,23
Cc1ccc(C(=O)NCCSC(C)(C)C)cc1,1,-4,94,5,-12,-3,·
COc1ccc(NC(=O)C2c3ccccc3OCC(=O)N2CCc2ccccc2)cc1 (stereo not given),0,-5,·,0,·,·,·
COc1cc2ncc(S(=O)(=O)c3ccccc3)c(N3CCC4(CC3)OCCO4)c2cc1OC,-1,82*,89,4,-2,48,82*
O=C(COc1ccccc1Cl)Nc1nc(-c2ccncc2)cs1,0,7,98,1,152,0,·
